From PubChem BioAssay
Only a selection was taken, and hits are over-represented in it overall.
MARV entry inh = qHTS for inhibitors of binding or entry into cells for Marburg Virus. Marburg virus pseudotyped entry inhibition, cell reporter. Potency, µM (titrated, usually from 37.8 µM), without a hit: top-dose activity change, negative = inhibition, usual class: inhibitors. hit rate 1.8% among 300,000; calls by dose curve; tested in HEK293 cells; note: potency is the fitted concentration of half-maximal effect; % is set by controls: 0 for no effect and ±100 for the full control effect
Lassa entry inh = qHTS for Inhibitors of binding or entry into cells for Lassa Virus. Lassa virus pseudotype entry inhibition, cell reporter. hit rate 1.2% among 300,000. AID 540256, 2011. Potency, µM (doses to about 37.9 µM), for the others: at the highest dose activity change, negative = inhibition, actives largely listed as inhibitors; calls by dose curve; tested in HEK293 cells; note: potency is the fitted concentration of half-maximal effect; % is set by controls: 0 for no effect and ±100 for the full control effect; nearly all actives have a fitted effect of over 50% in size
VACV Venus inh = qHTS for Stage-Specific Inhibitors of Vaccinia Orthopoxvirus: Venus Reporter Primary qHTS; Vaccinia virus Venus reporter expression, fluorescence; Potency, µM (titrated, usually from 36.5 µM), for inactives: at the highest dose activity change, negative = inhibition, most hits filed as inhibitors; hit rate 0.46% among 330,000; AID 720580, 2013; calls by dose curve; tested in A549 cells; note: potency is the fitted concentration of half-maximal effect; % is set by controls: 0 for no effect and ±100 for the full control effect; nearly all actives have a fitted effect of over 30% in size
Cycloheximide cs = Cycloheximide Counterscreen for Small Molecule Inhibitors of Shiga Toxin. cell reporter, cycloheximide protein synthesis inhibition counterscreen. max response, %. AID 2314, 2010. hit rate 12% among 300,000; in the data active = max response mostly above about 13%, no sharp cut-off; inactive = mostly below about 14%; note: read at 38.3 µM for the half of the compounds with a filed dose; 0% is about no effect
Shiga inhibitor = A qHTS for Small Molecule Inhibitors of Shiga Toxin; Vero cells, Shiga toxin protein synthesis inhibition reporter; hit rate 9.2% among 290,000; inhibition, % at 38.7 µM; AID 2315, 2010; in the data active = inhibition mostly above about 28%, no sharp cut-off; inactive = mostly below about 43%; note: 0% is about no effect
VACV mCherry inh = qHTS for Stage-Specific Inhibitors of Vaccinia Orthopoxvirus: mCherry Reporter Primary qHTS. Vaccinia virus mCherry reporter infection, fluorescence. Potency, µM (doses to about 36.5 µM), inactives show at the top dose activity change, negative = inhibition, hits mostly inhibitors. hit rate 0.63% among 310,000; calls by dose curve; tested in A549 cells; note: potency is the fitted concentration of half-maximal effect; % is set by controls: 0 for no effect and ±100 for the full control effect; nearly all actives have a fitted effect of over 35% in size
The depositor's hits bear a star; i = inactive; ? = inconclusive; nt = no result shown; + = active, no number; ! = a repeat was not active; [ ] = remark or other dose.

SMILES	MARV entry inh	Lassa entry inh	VACV Venus inh	Cycloheximide cs	Shiga inhibitor	VACV mCherry inh
C[C@H]1N[S+](=O)([O-])c2ccc(Br)cc2O[C@@H]1c1ccccc1	nt	-12%[46.1 µM]	nt	nt	nt	nt
Cc1ccccc1OCCC(=O)N(Cc1ccccc1)c1c(N)n(Cc2ccccc2)c(=O)[nH]c1=O	4%	11µM*	-21%	-3	2	-10%
COc1cc(C(=O)Nc2ccc3nn(-c4ccc(F)cc4)nc3c2)cc(OC)c1OC	nt	14%[46.1 µM]	-1%	nt	nt	1%
CCOC(=O)c1c(-c2ccccc2)nc2cc(C)ccn12	-10%	4%	nt	54*	76*	nt
CC(=O)Nc1sc(N/N=C/c2ccccc2)nc1-c1ccc(C)cc1	6%	14%	-16%	18*	31	-25%
COc1ccc(C(Nc2ccccc2)P(=O)(Oc2ccccc2)Oc2ccccc2)cc1 (centres undefined)	-4%	-6%	-3%	28*	56*	-11%
CC(=O)Nc1ccc(SCC(Cc2ccccc2)N2CCN(CCc3ccccc3)CCC2=O)cc1 (centres undefined)	nt	nt	nt	0	-10	nt
CN(CCOc1ccc(C[C@H](Nc2ccccc2C(=O)c2ccccc2)C(=O)O)cc1)c1ccccn1	-9%	nt	nt	nt	nt	nt
CCCCNC(=S)N/N=C/c1ccc(C)s1	1%	-17%	-4%	50*	61*	-17%
CCOc1nc(C)ccc1-c1noc(-c2ccccn2)n1	?	19%	-19%	26*	34	nt
COc1ccc(C(=O)Nc2ccccc2NC(=O)c2ccco2)cc1OC	0%	-21%	nt	1	-3	nt
CNC(=S)N/N=C/c1ccc(-c2cccc(C(=O)O)c2)o1	?	?	-7%	61*	112*	-2%
O=C(CSc1nc2ccccc2s1)Nc1ncccn1	-5%[46.1 µM]	6%	-10%	40*	13	i
CN(C)c1ccc(/C=N/O)cc1	-5%[46.1 µM]	-6%	0%	15	51	i
COCC(C)n1c(C)cc(C(=O)COC(=O)c2nc3nc(C)cc(C)n3n2)c1C (centres undefined)	?	-3%	nt	2	-10	nt
O=C(CSc1ccc(-c2ccco2)nn1)c1ccc(F)cc1	2%	11%	-15%	29*	+	i
COC(=O)c1ccc(-c2ccc(/C=N/NC(=O)Cc3nnc(N)s3)o2)cc1	?	10%	1%	24*	39	-1%
O=C(NCc1ccco1)c1ccccc1-c1nc(-c2ccccc2)no1	-20%	2%	-10%	11	17	i
COC(=O)C1=C(C)NC(C)=C(C(=O)OCCN(C)Cc2ccccc2)C1c1cccc([N+](=O)[O-])c1 (centres undefined)	16µM*	7.3µM*!	-16%	-3	-16	-8%
Fc1ccccc1-c1nc(N2CCN(c3cccc(Cl)c3)CC2)c2ccccc2n1	nt	-21%[46.1 µM]	-8%	nt	nt	-12%
Cn1c(SCc2ccccc2[N+](=O)[O-])nnc1-c1cccnc1	?	?	0%	24*	51*	-21%
COc1cc(-c2nnn(CC#N)n2)ccc1OCc1ccccc1	?	10%	0%	30*	64*	-13%
O=C(Cn1c(=O)n2nc(-c3cccc(F)c3)nc2c2ccccc21)N1CCN(c2ccc(F)cc2)CC1	nt	9%[46.1 µM]	-2%	nt	nt	-9%
O=C(N/N=C/c1cc2c(cc1Cl)OCO2)c1ccc2c(c1)OCCO2	0%[46.1 µM]	-24%[46.1 µM]	-14%	42*	70*	0%
CC1(C)Cc2c(cnn2-c2ccc(F)cc2)C(NC(=O)CCN2CCCC2=O)C1 (centres undefined)	nt	nt	0%[7.34 µM]	30*	47*	i[7.34 µM]
SMILES	MARV entry inh	Lassa entry inh	VACV Venus inh	Cycloheximide cs	Shiga inhibitor	VACV mCherry inh
COc1ccc(NC(=O)C#Cc2ccccc2)cc1OC	?	-9%[46.1 µM]	?	13*	39	?
COc1cc2c(cc1OC)CN(CC(=O)Nc1ccc(C)c(C)c1)CC2	nt	nt	nt	-2	-5	nt
Cc1ccc(CNC(=O)c2ccc(CSCc3ccc(C)cc3)o2)cc1	nt	?	-11%	nt	nt	-10%
COc1cc2nc(C#N)nc(N)c2cc1OC	nt	nt	-6%	nt	nt	-10%
O=C(/C=C/c1ccc([N+](=O)[O-])cc1)/C=C/c1ccco1	nt	nt	nt	38*	73*	nt
CCN(CC)CCCNC(=O)c1cc(-c2ccc3c(c2)OCO3)on1	?	7%[46.1 µM]	-2%	6	26	-1%
CC(=O)NC1=C(NC2CCS(=O)(=O)C2)C(=O)c2ccccc2C1=O (centres undefined)	?	-16%	?	7	-32	-18%
COc1ccc(OC)c(C(C(=O)NC2CCCCC2)N(C(=O)c2snc(C(N)=O)c2N)c2ccccc2OC)c1 (centres undefined)	?	?	0%	6	-7	-8%
CC(C)=CC(=O)Nc1nnc(C(C)C)s1	?	?	-2%	46*	53	-12%
CC1CC(C)CN(CCCNC(=O)CCC(=O)N2CC(C)Oc3ccccc32)C1 (centres undefined)	nt	nt	-7%	-3	-2	23%
CC1=C(C(=O)Nc2ccc(C)cc2C)C(C(C)C)n2nc(SCc3ccccc3Cl)nc2N1 (centres undefined)	-3%[46.1 µM]	5%[46.1 µM]	-3%	nt	nt	-15%
CC(=O)Nc1ccc(CCCCc2ccccc2)cc1	?	-11%[46.1 µM]	6%	nt	nt	?
Cc1ccc(CONC(=O)c2ccccc2Cl)cc1	?	3%	-11%	nt	nt	i
O=C(Cc1ccccc1)N/N=C/c1ccc2cccc(O)c2n1	-3%[46.1 µM]	?	-17%	32*	38	?
O=C(NCCCn1ccnc1)c1cc(-c2ccc3c(c2)OCO3)on1	11%	0%	nt	12*	22*	nt
O=c1sc2ccccc2n1COc1ccccc1	0%	28%	-12%	15	48	-10%
O=C(/C=C/c1cccc([N+](=O)[O-])c1)NCc1ccco1	10%	-12%	-9%	-4	0	i
O=C(CCN1C(=O)c2ccccc2S1(=O)=O)Nc1ccc2c(c1)OCCO2	0%	1%	-13%	34*	37	-21%
COc1ccc(-c2cc(-c3ccc(OC)c(OC)c3)n[nH]2)c(O)c1	5%	-18%	-27%	71*	97*	?
O=C(NC1=NCCS1)c1cc(Cl)ccc1Cl	nt	nt	nt	4	-3	nt
O=C(CSc1ccc(Br)cc1)N1CCN(C(=O)c2ccco2)CC1	-14%[46.1 µM]	-1%	-12%	-2	-5	-17%
Fc1ccc(-n2ncc3c(NCCCN4CCOCC4)ncnc32)cc1	nt	22%[46.1 µM]	7%	nt	nt	0%
c1csc(-c2nc3ccccc3s2)c1	?	?	-5%	56*	96*	-10%
c1ccc2sc(-c3ccncc3)nc2c1	?	26%[46.1 µM]	-14%	44*	51*	i
N#Cc1ccccc1NC(=O)C(=O)NCC(c1ccc2c(c1)OCO2)N1CCN(c2ccccc2)CC1 (centres undefined)	nt	?	-1%	nt	nt	-18%
CC(C)[C@@H]1CC[C@@H](C)CC1=O	nt	nt	0%	nt	nt	i
NC(=O)c1ccsc1NC(=O)c1coc2ccccc2c1=O	-21%	5%	-11%	24*	104*	-9%
O=C(NCC1(O)CCCCC1)C1CCC(=O)N(CCc2ccccc2)C1 (centres undefined)	4%	12%	-22%	5	4	i
